Reference: PubChem BioAssay AID1345085 (National Center for Advancing Translational Sciences (NCATS), 2018)
Records with an inconclusive call do not appear. Unmarked numbers belong to inactive results. Active and inactive are the calls of the source. Calls come from the whole dose curve; as a rule, active = well fitted cell-killing curve with a large enough effect; inconclusive = small, poorly fitted or top-dose-only effect, or effect the other way; inactive = no such curve, though single readings can be large or run the other way.

system: CAOV3; experiment: Confirmatory qHTS for gynecologic anti-cancer compounds from libraries of approved drugs and bioactive compounds; settings: gynecologic cancer cell panel viability, ATPlite luminescence, 48 h; series mostly up to 57.6 µM; activity change, negative = viability loss: at the top concentration; note: nearly all actives have a fitted effect of over 55% in size
Description: National Center for Advancing Translational Sciences [NCATS] Assay Overview: Chemotherapeutic drug responses vary from cancer to cancer and from patient to patient. These variations could be caused by a number of factors including patient genomic background, tumor mutations, tumor heterogeneity, and aspects of drug treatment. Chemotherapeutic drug resistance is also a common issue and can lead to ineffective treatment and patient death. Here we have profiled the cell killing effects of thousands of compounds to characterize the responses in three gynecological cancers, identify cancer-selective compounds, and understand the diversity of responses to these compounds from pan-cancer suppressors to single cell line selective compounds. In this assay, we screened a 7,914 compound drug library that included approved drug and bioactive compounds in six ovarian, three cervical, and two placental cancer cell lines using the ATPlite assay for cell viability. ATPlite is a luminescence based assay reliant on the conversion of a luciferase substrate to light in the presence of ATP. As a cytotoxic compound will suppress growth and decrease the number of cells, the concentration of ATP will decrease, and less light signal will be detected in the well. Hits were selected from the primary screen for follow-up confirmation. For the confirmation screens, the ovarian cancer cell lines included CAOV-3, SK-OV-3, SW 626, ES-2, PA-1, and TOV-21G. The cervical cancer cell lines included HeLa, Ca Ski, and C-33 A. The placental cancer cell lines included JEG-3 and JAR. HEK 293T cells were used as the control cell line to determine the selectivity index. The ATPlite assay was used to determine the IC50 values.
Assay Protocol Summary: 1,000 cells in 4 uL of media were dispensed into white, solid bottom 1536-well plates using a Multidrop Combi (Thermo Scientific). The Assay plates were incubated for 16 hours at 37 C with 5% CO2 in assay plates, followed by the addition of 23 nL of DMSO or drug dissolved in DMSO. . Each compound was assayed in 11 concentrations (1:3 dilution) from 57.5 uM to 0.977 nM, using the automated Wako 1536 Pin Tool workstation and incubated at 37 C with 5% CO2 48 hours. 4 uL of ATPlite, the ATP monitoring reagent, was then added to the each well of the assay plates using the Multidrop Combi reagent dispenser followed by incubation for 15 minutes at room temperature. The resulting luminescence was measured using the ViewLux plate reader.
% is set by controls: 0 for no effect and ±100 for the full control effect; potency is the fitted concentration of half-maximal effect.

Compound	Potency	activity change, negative = viability loss
NC(=O)Nc1cc(-c2cccc(F)c2)sc1C(=O)NC1CCCNC1 (stereo not given)	1.22 µM (active)	–
COc1ccc2c(c1)c(CC(=O)O)c(C)n2C(=O)c1ccc(Cl)cc1	–	11.3%
COc1c(C)c2c(c(O)c1C/C=C(\C)CCC(=O)O)C(=O)OC2	–	-18.3%
Cc1ccn(-c2ccc(-c3ncco3)cc2)c(=O)c1-c1ccc2nc(N)ncc2c1	–	-11.3%
C[C@]12CCC(=O)C=C1CC[C@@H]1[C@@H]2[C@@H](O)C[C@@]2(C)[C@H]1CC[C@]2(O)C(=O)CO	–	-8.12%
CCC1=CC2CN(C1)Cc1c([nH]c3ccccc13)[C@@](C(=O)OC)(c1cc3c(cc1OC)N(C)[C@H]1[C@@](O)(C(=O)OC)[C@H](OC(C)=O)[C@]4(CC)C=CCN5CC[C@]31[C@@H]54)C2 (stereo not given in full)	–	1.08% [at 19.5 µM]
COc1cc(N2CCC(N(C)C)CC2)ccc1Nc1ncc(Cl)c(Nc2ccccc2P(C)(C)=O)n1	10.9 µM (active)	–
CCCCc1nc2cc(/C=C/C(=O)NO)ccc2n1CCN(CC)CC	4.85 µM (active)	–
CC[C@@]1(O)C(=O)OCc2c1cc1n(c2=O)Cc2cc3cc(O)ccc3nc2-1	0.109 µM (active)	–
COc1ccc(CCC(=O)c2c(O)cc(O[C@@H]3O[C@H](CO)[C@@H](O)[C@H](O)[C@H]3O[C@@H]3O[C@@H](C)[C@H](O)[C@@H](O)[C@H]3O)cc2O)cc1O	–	12.1%
O=C(Nc1cccnc1)N1CCC(Cc2cccc(Oc3ccc(C(F)(F)F)cn3)c2)CC1	–	-13.2%
COC(C(=O)N1Cc2[nH]nc(NC(=O)c3ccc(N4CCN(C)CC4)cc3)c2C1)c1ccccc1 (stereo not given)	1.53 µM (active)	–
COc1cc(F)c(F)c(Nc2ccc(I)cc2F)c1NS(=O)(=O)C1(CC(O)CO)CC1 (stereo not given)	–	-6.27%
COc1cc2c(c(OC)c1OC)-c1ccc(OC)c(=O)cc1[C@@H](NC(C)=O)CC2	–	0.285% [at 486 µM]
CCN[C@H]1C[C@H](C)S(=O)(=O)c2sc(S(N)(=O)=O)cc21	–	9.03%
CCCCN(CCCC)CC(O)c1cc(Cl)cc2c1-c1ccc(Cl)cc1/C2=C/c1ccc(Cl)cc1 (stereo not given)	–	-11.5%
O=C(NOCC1CC1)c1ccc(F)c(F)c1Nc1ccc(I)cc1Cl	–	0.245%
Cc1cc(C2CCCCC2)n(O)c(=O)c1	12.5 µM (active)	–
CC(C)Nc1cc(-c2c[nH]c(C(=O)N[C@H](CO)c3cccc(Cl)c3)c2)c(Cl)cn1	–	8.77%
Cc1csc(NC(=O)c2sc3nc4c(c(C(F)(F)F)c3c2N)CCC4)n1	1.72 µM (active)	–

Compound	Potency	activity change, negative = viability loss
COc1ccccc1N1CCN(CC(O)COc2cccc3ccccc23)CC1 (stereo not given)	–	-3.71%
CS(=O)(=O)c1ccc(-c2cnc(N)c(C(=O)Nc3ccccc3)n2)cc1	–	-10.9%
CC(=O)OC12COC1CC(O)C1(C)C(=O)C(O)C3=C(C)C(OC(=O)C(O)C(NC(=O)OC(C)(C)C)c4ccccc4)CC(O)(C(OC(=O)c4ccccc4)C21)C3(C)C (stereo not given)	–	17.5%
O=C(c1ccc(/C=C/c2n[nH]c3ccccc23)cc1)N1CCNCC1	19.3 µM (active)	–
Cc1cnc(Nc2ccc(OCCN3CCCC3)cc2)nc1Nc1cccc(S(=O)(=O)NC(C)(C)C)c1	7.69 µM (active)	–
Cc1cnc(Nc2cccc(CN3CCOCC3)c2)nc1Nc1cccc(S(=O)(=O)NC(C)(C)C)c1	10.9 µM (active)	–
COC(C)(C)CCn1nc(Nc2c(C)cccc2C)c2cnc(Nc3ccc(OCCN4CCCC4)c(F)c3)nc21	21.7 µM (active)	–
C#C[C@]1(O)CC[C@H]2[C@@H]3CCC4=CC(=O)CC[C@@H]4[C@H]3CC[C@@]21CC	–	2.47%
FC(F)(F)c1ccc(/C=C/c2nc(COc3ccc(CCCCn4ccnn4)cc3)co2)cc1	–	-31%
CCN(CC)CCOc1ccc(/C(=C(\Cl)c2ccccc2)c2ccccc2)cc1	100 µM (active)	–
O=C(c1ccc(F)c(F)c1Nc1ccc(I)cc1F)N1CC(O)([C@@H]2CCCCN2)C1	27.3 µM (active)	–
Cc1cc(Nc2cc(N3CCN(C)CC3)nc(Sc3ccc(NC(=O)C4CC4)cc3)n2)n[nH]1	–	5.82%
NC(=O)c1cnc(-c2ccc(C3(N)CCC3)cc2)c(-c2ccccc2)c1	30.6 µM (active)	–
CC(C)Oc1ccc(C(=O)NC(CNC(=O)CN(C)C)Cc2ccc(-c3cn4cccc(C(C)O)c4n3)cc2)cc1Cl (stereo not given)	–	-17.3%
CN(C)/N=N/c1nc[nH]c1C(N)=O	–	11%
CCc1nc(C(N)=O)c(Nc2ccc(N3CCC(N4CCN(C)CC4)CC3)c(OC)c2)nc1NC1CCOCC1	6.72 µM (active)	–
Nc1nc(Cl)nc2c1ncn2C1OC(CO)C(O)C1F (stereo not given)	0.544 µM (active)	–
CN(C)C(CCOc1cccc2ccccc12)c1ccccc1 (stereo not given)	30.6 µM (active)	–
CN[C@@H](C)C(=O)N[C@H]1CN(C(=O)CC(C)C)CC[C@H]2CC[C@@H](C(=O)NC(c3ccccc3)c3ccccc3)N2C1=O	–	-7.72%
Cc1cc(Nc2nc(N[C@@H](C)c3ncc(F)cn3)ncc2Cl)n[nH]1	7.69 µM (active)	–
